Measurements reported in PubChem BioAssay AID1159580 (chemical genetic matrix, 2015).
Several values for one entry are separate records, joined by “and”; a condition that tells them apart may be missing. Equal entries are not always repeated. Out of some 5,500 compounds screened, about 2,000 (36%) were called active. Another 18% or so got no clear call; they are omitted. No stated cut-off is given here; in the data, active means normalized growth mostly below about 0.91 (no sharp cut-off); inconclusive means no clear call, values can overlap the other calls; inactive means mostly above about 0.92. This is one part of the list.

Experiment: chemical genetic growth profiling, strain panel (AID 1159580);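 further: tested at 20 µM; growth read once vehicle control cultures reached saturation at 30 °C; 1 = growth at the plate median or of vehicle wells; lower values mean less growth of the strain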
Conditions: growth OD
[1] = S. cerevisiae deletion strains, locus YAL013W, strain DEP1, active compounds read low
[2] = S. cerevisiae deletion strains, locus YAL040C, strain CLN3, active compounds read low
[3] = S. cerevisiae deletion strains, locus YCL061C, strain MRC1 (second series), active compounds read low
[4] = S. cerevisiae deletion strains, locus YDR363W, strain ESC2, active compounds read low
[5] = S. cerevisiae deletion strains, locus YER002W, strain NOP16, active compounds read low
[6] = S. cerevisiae deletion strains, locus YGR229C, strain SMI1, active compounds read low
[7] = S. cerevisiae deletion strains, locus YMR263W, strain SAP30, active compounds read low
[8] = S. cerevisiae deletion strains, locus YNL175C, strain NOP13, active compounds read low
[9] = S. cerevisiae deletion strains, locus YNL197C, strain WHI3, active compounds read low
[10] = S. cerevisiae deletion strains, locus YNL224C, strain SQS1, active compounds read low
[11] = S. cerevisiae deletion strains, locus YOR083W, strain WHI5 (second series), active compounds read low
[12] = S. cerevisiae deletion strains, locus YPL055C, strain LGE1, active compounds read low
[13] = S. cerevisiae deletion strains, locus YMR307W, strain GAS1, active compounds read low
[14] = S. cerevisiae deletion strains, locus YPL241C, strain CIN2, active compounds read low

Measured: normalized growth

Cc1ccccc1CNc1ncnc2c1ncn2C1OC(CO)C(O)C1O (stereo not given)
inactive: [1] 1.01 | [2] 0.997 | [3] 0.999 | [4] 1.03 | [5] 1.01 | [6] 1.02 | [7] 1 | [8] 1.01 | [9] 0.995 | [10] 1.01 | S. cerevisiae deletion strains, locus YNL322C, strain KRE1, active compounds read low 1.01 | [11] 1.01 | [12] 1.01

CNc1ncnc2c1ncn2[C@@H]1O[C@H](CO)[C@H](O)C1O (stereo not given in full)
inactive: [1] 1.02 | [2] 1 | [3] 0.993 | [4] 0.996 | [5] 0.978 | [6] 1.01 | [13] 1.01 | S. cerevisiae deletion strains, locus YNL153C, strain GIM3, active compounds read low 1.01 | [8] 0.996 | [9] 0.999 | [10] 1 | [11] 1 | [14] 1

OC[C@H]1O[C@@H](n2cnc3c(NCc4ccco4)ncnc32)[C@H](O)[C@@H]1O
active: S. cerevisiae deletion strains, locus YOL012C, strain htz1 2.36 [resistant]
inactive: S. cerevisiae deletion strains, locus YBR021W, strain FUR4, active compounds read low 1.02 | S. cerevisiae deletion strains, locus YBR229C, strain ROT2, active compounds read low 1.01 | S. cerevisiae deletion strains, locus YCL029C, strain bik1, active compounds read low 1.01 | S. cerevisiae deletion strains, locus YDL035C, strain GPR1, active compounds read low 1.01 | S. cerevisiae deletion strains, locus YDL074C, strain BRE1, active compounds read low 1.05 | S. cerevisiae deletion strains, locus YDL101C, strain DUN1, active compounds read low 1.03 | S. cerevisiae deletion strains, locus YDL185W, strain tfp1, active compounds read low 1 | S. cerevisiae deletion strains, locus YDL192W, strain arf1, active compounds read low 1 | S. cerevisiae deletion strains, locus YDR101C, strain arx1, active compounds read low 1.02 | S. cerevisiae deletion strains, locus YDR150W, strain NUM1, active compounds read low 1.01 | S. cerevisiae deletion strains, locus YDR162C, strain NBP2, active compounds read low 1.02 | S. cerevisiae deletion strains, locus YDR318W, strain mcm21, active compounds read low 1 | S. cerevisiae deletion strains, locus YDR388W, active compounds read low 0.998 | S. cerevisiae deletion strains, locus YDR502C, strain sam2, active compounds read low 0.998 | S. cerevisiae deletion strains, locus YEL061C, strain CIN8, active compounds read low 1.01 | S. cerevisiae deletion strains, locus YER110C, active compounds read low 1 | S. cerevisiae deletion strains, locus YER155C, strain BEM2, active compounds read low 1.02 | S. cerevisiae deletion strains, locus YER167W, strain BCK2, active compounds read low 1 | S. cerevisiae deletion strains, locus YGL078C, strain dbp3, active compounds read low 0.999 | S. cerevisiae deletion strains, locus YGL086W, strain mad1, active compounds read low 1.02 | S. cerevisiae deletion strains, locus YGL248W, strain PDE1, active compounds read low 1.01 | S. cerevisiae deletion strains, locus YGR135W, strain pre9, active compounds read low 1 | [6] 1.02 | S. cerevisiae deletion strains, locus YGR252W, strain gcn5, active compounds read low 0.971 | S. cerevisiae deletion strains, locus YHR030C, strain SLT2, active compounds read low 1 and 1.06 | S. cerevisiae deletion strains, locus YHR079C, strain IRE1 (second series), active compounds read low 1.01 | S. cerevisiae deletion strains, locus YHR079C, strain IRE1, active compounds read low 1.04 | S. cerevisiae deletion strains, locus YHR094C, strain hxt1, active compounds read low 1 | S. cerevisiae deletion strains, locus YHR129C, strain ARP1, active compounds read low 1.02 | S. cerevisiae deletion strains, locus YHR200W, strain rpn10, active compounds read low 1.01 | S. cerevisiae deletion strains, locus YIL066C, strain RNR3, active compounds read low 1.01 | S. cerevisiae deletion strains, locus YIL073C, strain SPO22, active compounds read low 1.01 | S. cerevisiae deletion strains, locus YIL125W, strain kgd1, active compounds read low 1.01 | S. cerevisiae deletion strains, locus YIR030C, strain dcg1, active compounds read low 1.01 | S. cerevisiae deletion strains, locus YJL095W, strain BCK1, active compounds read low 1.06 and 1.02 | S. cerevisiae deletion strains, locus YJL134W, strain LCB3, active compounds read low 1.01 | S. cerevisiae deletion strains, locus YJL168C, strain set2, active compounds read low 1.01 | S. cerevisiae deletion strains, locus YJL187C, strain SWE1 (second series), active compounds read low 1.04 | S. cerevisiae deletion strains, locus YJR043C, strain POL32, active compounds read low 1.01 | S. cerevisiae deletion strains, locus YJR066W, strain TOR1, active compounds read low 0.974 | S. cerevisiae deletion strains, locus YKL009W, strain mrt4, active compounds read low 1.02 | S. cerevisiae deletion strains, locus YKL068W, active compounds read low 0.995 | S. cerevisiae deletion strains, locus YKL085W, strain MDH1 (second series), active compounds read low 0.993 | S. cerevisiae deletion strains, locus YKL085W, strain MDH1, active compounds read low 0.993 | S. cerevisiae deletion strains, locus YKL190W, strain CNB1, active compounds read low 1.01 | S. cerevisiae deletion strains, locus YKR001C, strain vps1, active compounds read low 1.01 | S. cerevisiae deletion strains, locus YLR039C, strain RIC1, active compounds read low 1.04 | S. cerevisiae deletion strains, locus YLR058C, strain SHM2, active compounds read low 1.02 | S. cerevisiae deletion strains, locus YLR102C, strain apc9, active compounds read low 1 | S. cerevisiae deletion strains, locus YLR113W, strain HOG1, active compounds read low 1.03 | S. cerevisiae deletion strains, locus YLR262C, strain YPT6, active compounds read low 1.06 | S. cerevisiae deletion strains, locus YLR268W, strain sec22, active compounds read low 1.04 | S. cerevisiae deletion strains, locus YLR330W, strain CHS5, active compounds read low 1.01 | S. cerevisiae deletion strains, locus YLR342W, strain FKS1 (second series), active compounds read low 1.01 | S. cerevisiae deletion strains, locus YLR371W, strain rom2, active compounds read low 1 | S. cerevisiae deletion strains, locus YLR418C, strain cdc73, active compounds read low 1.01 | S. cerevisiae deletion strains, locus YML016C, strain PPZ1, active compounds read low 1.01 | S. cerevisiae deletion strains, locus YML032C, strain rad52, active compounds read low 0.988 | S. cerevisiae deletion strains, locus YML124C, strain tub3, active compounds read low 0.996 | S. cerevisiae deletion strains, locus YMR078C, strain ctf18, active compounds read low 0.998 | S. cerevisiae deletion strains, locus YMR223W, strain ubp8, active compounds read low 1 | [7] 1.02 | [13] 1.04 | S. cerevisiae deletion strains, locus YNL067W, strain RPL9B, active compounds read low 1.04 | S. cerevisiae deletion strains, locus YNL183C, strain NPR1, active compounds read low 0.991 | S. cerevisiae deletion strains, locus YNL233W, strain BNI4, active compounds read low 1.05 | S. cerevisiae deletion strains, locus YNL250W, strain rad50, active compounds read low 1.02 | S. cerevisiae deletion strains, locus YNL271C, strain bni1, active compounds read low 1 | S. cerevisiae deletion strains, locus YNL298W, strain CLA4, active compounds read low 0.995 | S. cerevisiae deletion strains, locus YNL307C, strain MCK1, active compounds read low 1.01 | S. cerevisiae deletion strains, locus YNR052C, strain pop2, active compounds read low 0.996 | S. cerevisiae deletion strains, locus YOL147C, strain pex11, active compounds read low 0.998 | S. cerevisiae deletion strains, locus YOR061W, strain CKA2, active compounds read low 1.01 | S. cerevisiae deletion strains, locus YOR069W, strain VPS5, active compounds read low 1.01 | S. cerevisiae deletion strains, locus YOR136W, strain idh2, active compounds read low 1 | S. cerevisiae deletion strains, locus YOR144C, strain elg1, active compounds read low 0.987 | S. cerevisiae deletion strains, locus YOR184W, strain ser1, active compounds read low 0.999 | S. cerevisiae deletion strains, locus YOR231W, strain MKK1, active compounds read low 1.05 | S. cerevisiae deletion strains, locus YOR316C, strain cot1, active compounds read low 1 | [12] 1.03 | [14] 1 | S. cerevisiae deletion strains, locus YPL256C, strain CLN2, active compounds read low 1.06 | S. cerevisiae deletion strains, locus YPR119W, strain clb2, active compounds read low 1 | S. cerevisiae deletion strains, locus YPR141C, strain kar3, active compounds read low 1.01 | S. cerevisiae deletion strains, locus YPR163C, strain tif3, active compounds read low 1 | S. cerevisiae deletion strains, locus YPR167C, strain met16, active compounds read low 1.01 | S. cerevisiae deletion strains, strain wtn01, active compounds read low 1.04 | S. cerevisiae strains, strain wild type, active compounds read low 1.01
